Some test systems named below: DU-145 prostate; K-562 leukemia; MALME-3M melanoma; MDA-MB-231 breast; RXF 393 renal; SF-268 CNS; SF-295 CNS; SF-539 CNS; UACC-257 melanoma; M14 melanoma.
Experiment in all cases: NCI-60 one-dose screen, 48 h (100 = growth as untreated, 0 = no growth, -100 = all killed)
Conditions in all cases: 10 µM unless noted

Structures are written as SMILES. The panel holds about 83,000 compounds, 20% with a hit somewhere; the sample as a whole holds those more often.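 Growth was measured after 48 h exposure to one concentration of compound in 96-well plates. Values under 10 count as active.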 Unmarked numbers belong to inactive results. Calls of active or inactive are those of the source.

As for `COc1cccc(/C=C2\SC(=Nc3ccc(NC(C)=O)cc3)NC2=O)c1OC`, the growth was 85.1% in the experiment with DU-145 prostate; 101% in the experiment with K-562 leukemia; 107% with MALME-3M melanoma; 102% with MDA-MB-231 breast; 83.1% in the experiment on RXF 393 renal; 99% in the experiment with SF-268 CNS. The growth in the experiment on SF-295 CNS is 81.3%; in the experiment with SF-539 CNS, 94.4%; in the experiment with UACC-257 melanoma, 100%; in the experiment with M14 melanoma it was 98.1%.
Consider `C=C1C(=O)O[C@H]2[C@H]1CC/C(COC(=O)c1cc3cc(OC)ccc3[nH]1)=C\CC[C@@]1(C)O[C@@H]21`, for which the growth is -94.4% (active) in the experiment with DU-145 prostate; 0.302% (active) in the experiment on K-562 leukemia; -85.3% (active) in the experiment on MALME-3M melanoma; -71.6% (active) in the experiment with MDA-MB-231 breast; -95.1% (active) in the experiment on RXF 393 renal; -82.8% (active) in the experiment with SF-268 CNS. Besides, the growth in the experiment on SF-295 CNS was 47.5%; in the experiment on SF-539 CNS, -93.4% (active); with UACC-257 melanoma it was -89.6% (active); in the experiment on M14 melanoma, -52.9% (active).
Turning to `COc1cc2c(cc1-c1c(C)noc1C)ncc1nc(C3CCCCC3)n([C@H](C)COC(F)F)c12`, the growth in the experiment with DU-145 prostate is 63.8%; with K-562 leukemia, 24.6%; in the experiment with MALME-3M melanoma, 69.3%; with MDA-MB-231 breast it was 41.9%; in the experiment with RXF 393 renal, 52.6%; in the experiment with SF-268 CNS, 58.8%. Further, the growth in the experiment with SF-295 CNS was 52.4%; in the experiment on SF-539 CNS, 34.7%; in the experiment with UACC-257 melanoma, 31.4%; with M14 melanoma it was 39.9%.
Regarding `CNC(=O)c1cc(Oc2ccc(NC(=O)Nc3ccc(Cl)c(SC)c3)c(F)c2)ccn1`, the growth is 72.1% in the experiment with DU-145 prostate; 18.1% in the experiment with K-562 leukemia; 27.5% with MALME-3M melanoma; 50.1% with MDA-MB-231 breast; 85.9% in the experiment with RXF 393 renal; 50.6% in the experiment on SF-268 CNS. The growth with SF-295 CNS is 34%; in the experiment with SF-539 CNS it was 47.3%; in the experiment with UACC-257 melanoma, 28.1%; with M14 melanoma, 29.7%.
Consider `O=C1C=C(O)C(=O)C(CC2=C(O)C(=O)C=C(O)C2=O)=C1O`, for which the growth is 110% with DU-145 prostate; 106% with K-562 leukemia; 108% in the experiment with MALME-3M melanoma; 95.8% in the experiment with MDA-MB-231 breast; 110% in the experiment with RXF 393 renal; 100% in the experiment on SF-268 CNS. Moreover, the growth in the experiment on SF-539 CNS is 88.5%; in the experiment on UACC-257 melanoma, 105%; in the experiment on M14 melanoma it was 104%.
With `C=CC(=O)Nc1cccc(-c2nc(SC)nc(Nc3cccc(OC)c3)c2C#N)c1`, the growth is 54.6% in the experiment on DU-145 prostate; 54.6% in the experiment with K-562 leukemia; 77.6% in the experiment with MALME-3M melanoma; 71.4% in the experiment on MDA-MB-231 breast; 36.9% in the experiment with RXF 393 renal; 57.1% with SF-268 CNS. In addition, the growth in the experiment on SF-295 CNS was 77.8%; in the experiment on SF-539 CNS it was 71.3%; with UACC-257 melanoma, 82.3%; in the experiment on M14 melanoma, 60.6%.
Regarding `NC(=O)c1cc(I)ccc1NC(=O)/C=C/c1ccccc1Cl`, the growth was -18.8% (active) with DU-145 prostate; 5.46% (active) in the experiment with K-562 leukemia; 67.5% with MALME-3M melanoma; 23.3% with MDA-MB-231 breast; -17.9% (active) with RXF 393 renal; 36.8% in the experiment with SF-268 CNS. For the same molecule, the growth is -35.7% (active) in the experiment with SF-539 CNS and 65.7% with UACC-257 melanoma.
For the molecule `O=C(Oc1cccnc1)c1ccsc1Nc1ccnc(C(F)(F)F)c1`, the growth in the experiment on DU-145 prostate is 108%; with K-562 leukemia, 25.7%; in the experiment on MALME-3M melanoma, 84.9%; with MDA-MB-231 breast it was 63.2%; with RXF 393 renal, 105%; in the experiment with SF-268 CNS, 42.6%. In addition, the values for the growth with SF-539 CNS, in the experiment on UACC-257 melanoma and with M14 melanoma were 99.9%, 76% and 81.6%, respectively.
`CSc1nc(NCCO)c(C#N)c(-c2cccc([N+](=O)[O-])c2)n1`: the growth is 108% in the experiment with DU-145 prostate; 90.8% with K-562 leukemia; 111% in the experiment with MALME-3M melanoma; 86.5% in the experiment on MDA-MB-231 breast; 104% in the experiment on RXF 393 renal; 95.6% in the experiment with SF-268 CNS. For the same molecule, the growth is 98.3% with SF-295 CNS, 96.7% in the experiment on SF-539 CNS, 115% with UACC-257 melanoma and 104% in the experiment on M14 melanoma.
For the molecule `CN(C)CCCNc1c2ccccc2nc2ccccc12`, the growth in the experiment on DU-145 prostate is 101%; with K-562 leukemia, 96.8%; in the experiment on MALME-3M melanoma, 100%; in the experiment on MDA-MB-231 breast it was 85.2%; in the experiment on RXF 393 renal, 56.4%; with SF-268 CNS, 92.9%. Further, the growth is 89.6% in the experiment on SF-539 CNS and 104% in the experiment with UACC-257 melanoma.
Take `COc1ccc(C2Nc3c(c(C(C)(C)C)nn3-c3ccccc3)C(=O)CS2)cc1` (configuration not stated): the growth with DU-145 prostate was 101%; in the experiment with K-562 leukemia it was 98.5%; with MALME-3M melanoma it was 98%; with MDA-MB-231 breast, 94.2%; with RXF 393 renal it was 103%; with SF-268 CNS it was 98%. Besides, the growth with SF-539 CNS is 109%; in the experiment with UACC-257 melanoma it was 101%; with M14 melanoma, 112%.
With `COc1ccc(/C=N/C2=C(C#N)C(c3ccc(N(C)C)cc3)c3ccc4ccccc4c3O2)cc1` (configuration not stated), the growth with DU-145 prostate was 81.5%; in the experiment on K-562 leukemia, 14.7%; in the experiment on MALME-3M melanoma, 72%; in the experiment with MDA-MB-231 breast, 52.5%; with RXF 393 renal it was 67.2%; in the experiment with SF-268 CNS, 63.1%. The growth is 39.1% in the experiment on SF-295 CNS, 51.8% in the experiment with SF-539 CNS, 79.3% in the experiment on UACC-257 melanoma and 44% with M14 melanoma.
Take `COc1ccc(O)c(N=Nc2nccs2)c1`: the growth was 94.9% with DU-145 prostate; 102% in the experiment with MALME-3M melanoma; 39.3% in the experiment on MDA-MB-231 breast; 87.9% in the experiment with RXF 393 renal; 67.9% in the experiment with SF-268 CNS; 103% in the experiment on SF-295 CNS. The growth in the experiment with SF-539 CNS is 96.8%; in the experiment with UACC-257 melanoma, 93.7%; in the experiment with M14 melanoma, 105%.

Values taken from PubChem BioAssay (NCI).
